Hits are enriched below; roughly 1% of the tested compounds scored in any of these assays.
TRb-SRC2 inh – inhibitors of human thyroid hormone receptor beta-SRC2 interaction; Potency, µM (series often up to 106 µM), without a hit: at the highest dose activity change, negative = inhibition, usual class: inhibitors; AID 1469; hit rate 0.065% among 280,000; TRbeta-SRC2 peptide binding, fluorescence polarization; receptor liganded with 1 µM T3;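 also: potency is read from the fitted curve at half-maximal effect; plate controls were bound peptide for no effect and peptide without receptor for full effect; nearly all actives have a fitted effect of over 50% in size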
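Read-out is fluorescence polarization (555 nm excitation, 632 nm emission) of a Texas Red SRC2 coactivator peptide; loss of signal reflects blocked binding to human TRb ligand-binding domain in the presence of 1 uM T3.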
TSHR antag – human thyrotropin receptor antagonism. hit rate 0.2% among 330,000. activity change, negative = inhibition, % at 11.5 µM. TSHR-expressing cells, TSH-stimulated cAMP HTRF, 2 h; active compounds read low. P16473;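 active = activity change below a set negative limit, meaning inhibition stronger than a set level, cut at about -70% in these data; inconclusive = activity change between two set negative limits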; also: % is scaled to controls: 0 for no effect and ±100 for the full control effect
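TSHR-expressing cells, 200/well, pre-treated with compound, then stimulated with EC80 TSH (4nM final) for 2 hours at 37 deg C. cAMP measured by competitive HTRF: anti-cAMP cryptate antibody in lysis buffer plus cAMP-d2, read after 30 minutes at room temperature.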
FBPA coupling cs – counter-screen for Giardia aldolase inhibitors: coupling enzyme system; hit rate 0.67% among 290,000; activity change, negative = inhibition, % at 58.2 µM, hits read low; AID 2472; coupling enzyme system counterscreen, AmpLite Red fluorescence; in the data active = activity change below about -30%; also: % is scaled to controls: 0 for no effect and ±100 for the full control effect
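Coupling enzymes only (glyceraldehyde-3-phosphate) + compound, at 57.5 uM final, 10 min RT; add substrate/coupling/AmpLite Red mix, 20 min RT; fluorescence ex 525/em 598 nm. Actives flag coupling-system interference.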
NPSR antagonist – neuropeptide S receptor (human) antagonism, cAMP. Q6W5P4. CHO-NPSR cells, cAMP TR-FRET, antagonist mode. Potency, µM (series often up to 38.3 µM), without a hit: at the top dose activity change, negative = inhibition, hits mostly inhibitors. hit rate 1% among 220,000; also: potency is read from the fitted curve at half-maximal effect; % is scaled to controls: 0 for no effect and ±100 for the full control effect; nearly all actives have a fitted effect of over 50% in size
Target sequence (Q6W5P4 whole entry, looked up): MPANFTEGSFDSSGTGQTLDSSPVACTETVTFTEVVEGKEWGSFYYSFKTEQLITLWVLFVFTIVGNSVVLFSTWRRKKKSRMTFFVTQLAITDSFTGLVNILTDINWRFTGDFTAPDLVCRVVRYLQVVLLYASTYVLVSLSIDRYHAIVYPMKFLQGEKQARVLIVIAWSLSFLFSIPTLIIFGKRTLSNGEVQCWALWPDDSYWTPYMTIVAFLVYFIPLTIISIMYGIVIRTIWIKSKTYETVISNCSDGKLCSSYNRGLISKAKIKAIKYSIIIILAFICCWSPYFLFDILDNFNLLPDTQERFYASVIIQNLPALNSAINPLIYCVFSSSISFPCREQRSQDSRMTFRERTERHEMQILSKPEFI
TCR activator – T cell receptor activation. primary human leukocytes, anti-CD3, IL-2 HTRF, 48 h. Potency, µM (titrated, usually from 9.22 µM), for the others: top-dose activation of IL-2 secretion, actives largely listed as activators. 330,000 tested, under 10 active. AID 504894; also: % of control where 0% means no effect
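IL-2 release read by HTRF sandwich (Eu cryptate donor, d2 acceptor, 665 nm emission) after 48 hr exposure of primary human leukocytes to compound together with anti-CD3 beads in the absence of co-stimulatory signals.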
TR SRC2 fluor cs – alters Texas Red total fluorescence, flagging assay interference; Potency, µM (titrated, usually from 106 µM), without a hit: at the top dose fluorescence change, negative = quenching; AID 1479; hit rate 0.29% among 280,000; TRb/SRC2 Texas Red total fluorescence interference; active = well fitted curve in either direction with a large enough effect; inconclusive = small, poorly fitted or top-dose-only effect; also: potency is read from the fitted curve at half-maximal effect; % is scaled to controls: 0 for no effect and ±100 for the full control effect
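Human TRb ligand-binding domain at 0.6 uM with 20 nM Texas Red SRC2 peptide in Tris buffer containing 1 uM T3 and 5% DMSO, incubated with compound 5 h at ambient temperature. Total fluorescence (555/632 nm) calculated as parallel + 2 × perpendicular.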
Starred values were filed as active, the others as inactive; ? = inconclusive; nt = not tested or not shown; ! = not confirmed by another sample; [ ] = dose if it differs, or a comment. Unless noted, calls follow the shape of the dose curve; as a rule, active = well fitted curve in the direction sought with a large enough effect; inconclusive = small, poorly fitted or top-dose-only effect, or another doubt; inactive = no such curve, though single readings can be large; an effect the other way counts as inactive or inconclusive.

SMILES	TRb-SRC2 inh	TSHR antag	FBPA coupling cs	NPSR antagonist	TCR activator	TR SRC2 fluor cs
COc1cc2c(cc1O)[C@H]1Cc3ccc(OC)c(O)c3CN1CC2	2%[53 µM]	nt	-38*	nt	nt	2%[53 µM]
COC(=O)C(C)Oc1ccc(Oc2ccc(Cl)cc2Cl)cc1 (centres undefined)	3%[201 µM]	nt	nt	nt	nt	2%[201 µM]
O=C(O)Cc1cccnc1C(=O)O	-4%	nt	-68*	nt	nt	-4%
CCOP(=S)(OCC)Oc1cc(C)oc(=O)c1	2%	-70*	-4	-21%	2%	0%
O=C(OC1CCN(CCCl)CC1)C(c1ccccc1)c1ccccc1	35µM*	-2	nt	-25%[46.1 µM]	2%	0%
O=[N+]([O-])c1ccc(Oc2ccc(C(F)(F)F)cc2[N+](=O)[O-])cc1	-1%[201 µM]	nt	nt	nt	nt	0%[201 µM]
CCCCOCCOC(C)=O	2%[201 µM]	nt	nt	nt	nt	1%[201 µM]
COC(=O)C1C(O)C(C)C(O)C(C)/C=C\C=C(/C)C(=O)Nc2c(C)c(OC(C)=O)c3c(c2O)C(=O)C(C)=C2OCOC(=C23)/C(C)=C/C(C)(O)C(O)C(C)C1O (centres undefined)	-10%	15	-30*	-8%	1%	-8%
COC(=O)c1nc(-c2ccc3c(n2)C(=O)C(N)=C(OC)C3=O)c(N)c(-c2ccc(OC)c(OC)c2O)c1C	6%	-14	-37*	-27%	3%	-7%
O=C(O)c1nc(Cl)ccc1Cl	-3%[201 µM]	nt	nt	nt	nt	-3%[201 µM]
O=C1NC(=O)N(c2ccccc2)C(=O)/C1=C/c1ccc(Sc2ccccc2)o1	?	29	2	10µM*	6%	22%
CN(C)[C@@H]1C(=O)C(C(N)=O)=C(O)[C@@]2(O)C(=O)C3=C(O)c4c(O)cccc4[C@@](C)(O)[C@H]3[C@H](O)[C@@H]12	?	-8	-20	-16%	-4%	16µM*![quencher]
CN(C)C1C(=O)C(C(N)=O)=C(O)[C@@]2(O)C(=O)C3=C(O)c4c(O)cccc4[C@](C)(O)C3C(O)C12 (some centres undefined)	4%	nt	-7	nt	nt	-17%
CN1CCN(c2ccc([N+](=O)[O-])c(NCc3ccco3)c2)CC1	-7%	-5	-1	-8%	-1%[46.1 µM]	-2%
COC(=O)C1=C(c2ccc(-c3ccccc3)c(F)c2)C[C@@H]2CC[C@H]1N2C(=O)NCCCOC(C)C	nt	-83*	nt	nt	-2%	nt
CCCCn1c(NC(=O)c2ccco2)c(C(=O)OCC)c2nc3ccccc3nc21	?	1	-46*	-27%[46.1 µM]	nt	-1%
N[C@@H](CCl)C(=O)O	-2%	-17	nt	-8%[46.1 µM]	7%	-3%
CCN1C(=O)C(=C/C=C/c2ccco2)C(=O)N(CC)C1=S	?	-4	-8	-8%[46.1 µM]	2%[46.1 µM]	28µM*[fluorescent]
O=C(/C=C/c1ccc2c(c1)OCO2)c1c(O)n(CCc2ccccc2)c(=O)[nH]c1=O	4%	-10	-1	?	-6%	0%
c1cc[n+]2c(c1)-c1cccc[n+]1CC2	0%	nt	-35*	nt	nt	0%
CN1C[C@@H](C(=O)N[C@@]2(C)O[C@]3(O)C4CCCN4C(=O)[C@@H](Cc4ccccc4)N3C2=O)C=C2c3cccc4[nH]cc(c34)C[C@@H]21 (some centres undefined)	-9%	nt	-32*	nt	nt	?
C[C@@H]1O[C@@H](O[C@@H]2C=C3CCC4C(CC[C@]5(C)[C@@H](c6ccc(=O)oc6)CC[C@]45O)[C@@]3(C)CC2)[C@H](O)[C@H](O)[C@H]1O (some centres undefined)	nt	-74*	nt	nt	1%	nt
O=C(O)COc1ccccc1	-5%	12	nt	nt	-2%	-1%
ClC1=C(Cl)[C@@]2(Cl)[C@H]3C[C@@H](Cl)[C@H](Cl)[C@H]3[C@@]1(Cl)C2(Cl)Cl	-7%[201 µM]	nt	nt	nt	nt	-2%[201 µM]
CN1CCN(c2ncc(C=O)s2)CC1	4%	14	-37*	14%	9%	-1%
Cc1cccc(N2C(=O)NC(=O)/C(=C\c3cnc(-c4ccccc4)nc3)C2=O)c1	-30%[53 µM]	30	17	-48%	-5%[46.1 µM]	1.3µM*[quencher]
COc1cc2c(cc1OC)-c1c3c(cc4c1[C@@H](C2)N(C)CC4)OCO3	-27%	-9	-29	2%	0%	-5%
COc1cc(/C=C/C(=O)c2c(O)n(CCc3ccccc3)c(=O)[nH]c2=O)ccc1O	-19%	-21	9	10µM*	1%[46.1 µM]	0%
CCC(C)(NC(=O)c1cc(Cl)c(C)c(Cl)c1)C(=O)CCl (centres undefined)	2%[201 µM]	nt	nt	nt	nt	-3%[201 µM]

Assay outcomes as filed in PubChem BioAssay.
